# Assay outcomes from PubChem.
# USP2a block – inhibitors of human ubiquitin-specific protease USP2a; O75604; USP2 core, Ub-CHOP2 coupled fluorogenic reporter, 485/531; Potency, µM (series often up to 38.3 µM), for inactives: top-dose activity change, negative = inhibition, hits mostly inhibitors; hit rate 0.01% among 330,000;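 also: potency is read from the fitted curve at half-maximal effect; plate controls were DMSO wells for no effect and full inhibition by NEM control for full effect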
# Target sequence (O75604 whole entry, looked up): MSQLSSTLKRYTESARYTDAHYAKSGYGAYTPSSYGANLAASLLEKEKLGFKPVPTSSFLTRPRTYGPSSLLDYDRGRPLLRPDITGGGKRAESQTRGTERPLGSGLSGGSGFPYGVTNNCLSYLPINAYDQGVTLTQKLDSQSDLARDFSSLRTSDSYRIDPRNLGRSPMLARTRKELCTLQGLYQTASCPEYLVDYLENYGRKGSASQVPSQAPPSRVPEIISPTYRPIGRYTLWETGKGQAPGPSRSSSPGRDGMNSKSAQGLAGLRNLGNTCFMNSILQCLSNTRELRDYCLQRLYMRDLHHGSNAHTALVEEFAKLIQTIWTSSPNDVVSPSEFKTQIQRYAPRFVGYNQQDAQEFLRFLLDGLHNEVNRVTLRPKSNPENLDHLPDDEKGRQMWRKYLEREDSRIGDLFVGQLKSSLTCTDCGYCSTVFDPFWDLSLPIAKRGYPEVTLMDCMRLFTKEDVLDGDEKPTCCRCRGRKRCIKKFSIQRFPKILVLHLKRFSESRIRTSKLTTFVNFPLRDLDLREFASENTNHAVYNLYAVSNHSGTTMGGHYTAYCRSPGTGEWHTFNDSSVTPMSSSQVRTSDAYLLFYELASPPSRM
#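 Deubiquitinase activity read as fluorescence (485/531 nm) after Ub-CHOP2 cleavage activates the enterokinase reporter on its substrate; USP2 core 10nM, Ub-CHOP2 and substrate 25nM each, 30min compound preincubation then 60min RT; data normalized to NEM, curves fitted.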
# IL2 activator – IL-2 activation. IL-2 activation reporter assay, cell-based qHTS; stimulated with anti-CD3/CD4/CD28 beads; in transgenic mouse T cells. activation, % (series mostly up to about 46 µM). hit rate 0.065% among 360,000; in the data active = activation above about 50%; inconclusive = mostly about 30% to 49%; also: 0% is about no effect
#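 Quantitative HTS in unstimulated transgenic mouse T cells, with memory T cells as non-tolerant control and PMA/ionomycin as tolerance-bypass control. Compound pretreatment lasted 60 minutes before 18 h bead stimulation; EGFP/DsRed fluorescence read.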
# Pin1 inh – human Pin1 inhibition; Q13526; Pin1 FP peptide displacement, HiFluor488, 10 min; Potency, µM (top dose mostly 115 µM), inactives show at the top dose activity, negative = inhibition, most hits filed as inhibitors; hit rate 0.009% among 390,000; active = well fitted inhibition curve with a large enough effect in the polarisation, with a control signal flat, not every such curve was filed as active; inconclusive = small, poorly fitted or top-dose-only effect, or effect the other way, or a change in a side signal; inactive = no such curve, though single readings can be large or run the other way; the % refers to the polarisation; also: potency is read from the fitted curve at half-maximal effect; % is scaled to controls: 0 for no effect and ±100 for the full control effect
# ClpP mod – qHTS Assay for Activators of ClpP. ATP-dependent Clp protease proteolytic subunit (Bacillus subtilis (strain 168)), P80244. purified B. subtilis ClpP, FRET peptide cleavage, 20 min. Potency, µM (doses to about 57.5 µM), without a hit: at the top dose activity change, negative = active. hit rate 1.9% among 340,000. AID 651965, 2013; active = well fitted falling curve with a large enough effect; inconclusive = small, poorly fitted or top-dose-only effect; inactive = no such curve, though single readings can be large or run the other way; also: potency is read from the fitted curve at half-maximal effect; the source files actives as falling curves though it sought activators and does not explain the sign; nearly all actives have a fitted effect of over 65% in size
# Target sequence (P80244 whole entry, looked up): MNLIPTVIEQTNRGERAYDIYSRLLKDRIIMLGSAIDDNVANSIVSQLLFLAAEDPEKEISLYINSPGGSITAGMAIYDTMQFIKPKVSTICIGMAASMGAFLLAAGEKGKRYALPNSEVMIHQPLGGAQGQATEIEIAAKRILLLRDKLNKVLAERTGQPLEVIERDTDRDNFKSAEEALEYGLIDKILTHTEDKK
#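 FRET quenching reversal measured ClpP activation: 10 microg/mL B. subtilis ClpP at pH 8 with the FRET-FV decapeptide, read at 430 nm after 320 nm excitation. The 20-min minus 0-min signal was scaled between DMSO/no-enzyme wells and ADEP (5.8 microM final).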
# a7 integrin act – integrin-mediated muscular dystrophy alleviation activation. alpha7betagal myoblasts, beta-gal FDG fluorescence, 48 h. Potency, µM (doses to about 38.3 µM), for the others: at the highest dose activation, hits mostly activators. hit rate 0.064% among 350,000. AID 624291;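 also: potency is read from the fitted curve at half-maximal effect; 100% = response of the positive control SU9516; nearly all actives have a fitted effect of over 60% in size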
#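 alpha7betagal+/- myoblasts (passage 13, 250/well) treated 48 h at 37C with compounds at 1:260 dilution of DMSO stock. Lysed, then beta-galactosidase activity read as FDG fluorescence (ex 480/em 540) after 30 min, with pre-read for autofluorescence.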
# PKM2 activator – activators of human pyruvate kinase M2; P14618; purified PKM2, Kinase-Glo ATP luminescence, activation; response scale: 0% is enzyme alone, no compound; Potency, µM (top dose mostly 57.5 µM), without a hit: at the highest dose activation, actives largely listed as activators; hit rate 0.34% among 260,000; also: potency is read from the fitted curve at half-maximal effect; % is scaled to controls: 0 for no effect and ±100 for the full control effect; nearly all actives have a fitted effect of over 55% in size
#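 Purified hPK-M2 (>95%) run at intermediate activity with 0.1 mM ADP and 0.5 mM PEP in 50 mM imidazole pH 7.2, KCl, MgCl2; 1 h room temperature. ATP formed read by Kinase-Glo luminescence; normalized to uninhibited and no-enzyme controls.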
# Starred values were filed as active, the others as inactive; ? = inconclusive; · = not tested or not shown; ! = a repeat was not active; [ ] = another dose, or the depositor's remark. This is a sample that favours compounds with a hit; in the whole collection about 1.9% have one here. Unless noted, calls follow the shape of the dose curve; as a rule, active = well fitted curve in the direction sought with a large enough effect; inconclusive = small, poorly fitted or top-dose-only effect, or another doubt; inactive = no such curve, though single readings can be large; an effect the other way counts as inactive or inconclusive.
SMILES,USP2a block,IL2 activator,Pin1 inh,ClpP mod,a7 integrin act,PKM2 activator
COc1ccc(C(=O)Nc2ccc3nc(SCc4ccc(C)cc4)sc3c2)cc1,·,·,-0.9%,25.1µM*,·,·
c1csc(-c2nc3c4ccccc4c4ccccc4c3[nH]2)c1,-9.2%,0.0,24.0%,39.8µM*,18.4%,12.2%
CCOC(=O)C1CCN(C(=O)CCS(=O)(=O)c2ccc3c(c2)CCN3C(=O)CC)CC1,0.2%,-5.1,-13.6%,20µM*,-7.8%,-2.3%
COc1ccc(S(=O)(=O)N2CCCCCC2)cc1C(=O)NCc1ccccc1Cl,-1.1%,-0.3,12.4%,25.1µM*,?,·
Cc1ccc2cc3cc(C(=O)NCc4ccco4)oc3nc2c1,1.4%,-2.6,152.5%,14.1µM*,-19.0%,-6.8%
COc1cccc(-c2cnc(NCc3cc(Cl)ccc3O)n2C)c1,1.9%,-2.1,1.8%,28.2µM*,11.3%,?
COc1ccc2[nH]c(=O)c(CN(C(C)=O)C3CCCCC3)cc2c1,0.4%,0.6,-2.5%,31.6µM*,-19.0%,-0.1%
COc1ccc(NC(=S)/N=C(\N)Nc2nc(C)c3ccc(C)cc3n2)cc1,0.9%,-2.4,29.2%,-1.5%,37.9%,-0.8%
CCOc1ccccc1NC(=O)c1cc(S(=O)(=O)N2CCN(CC)CC2)ccc1Cl,0.7%,-2.1,0.1%,-0.1%,14.4%,5.0%
COc1nc(-c2ccccc2)ncc1S(=O)(=O)c1ccccc1,-0.8%,-0.6,1.6%,-0.1%,-60.2%,15.8µM*
O=C(Cn1c(-c2cccs2)cc2cc(Cl)ccc21)N1CCCCC1,·,·,4.4%,35.5µM*,·,·
Cc1ccc(Cl)cc1-n1ncc2c(NC3CCCCCC3)ncnc21,·,·,-0.1%,-4.5%,·,·
c1ccc(CNCc2nnc(-c3cc4ccccc4[nH]3)s2)cc1,·,·,-1.9%,·,·,·
O=C(Nc1cccc(N2C(=O)C=CC2=O)c1)c1cccs1,-12.2%,·,·,·,·,·
O=C(NCc1cc(F)cc2c1OCCO2)[C@H]1C[C@@H]1[C@H](NP(=O)(c1ccccc1)c1ccccc1)c1ccccc1,·,·,·,·,·,0.0%
Cc1ccccc1C=O,-0.4%,0.0,-2.1%,1.4%,·,·
CC1CCN(c2oc(-c3ccccc3Cl)nc2C#N)CC1,-1.2%,-0.1,-2.6%,28.2µM*,11.7%,-2.0%
O=C(O)C1Nc2ccccc2C2C=CCC12 (stereo unspecified),·,·,?,-9.0%,·,·
O=C1CC2(CCN(C(=O)c3ccc(Br)cc3)CC2)Oc2ccccc21,-0.9%,-3.3,-2.2%,31.6µM*,30.1%,·
Cc1oc(-c2ccc(Cl)cc2)nc1CSCC(=O)NCc1ccccc1Cl,·,·,-11.0%,31.6µM*,·,·
COc1ccc(-c2c(-c3ccsc3)oc(=O)c3cc(OC)c(OC)cc23)cc1,-0.9%,-0.8,2.2%,?,16.9%,·
CNC(=O)c1cc2c(s1)-c1ccccc1CC2,1.9%,-0.2,-3.6%,3.7%,-20.6%,-0.3%
Cc1ccc(N2C(=O)CS(=O)(=O)C23C(=O)N(Cc2ccccc2C)c2ccccc23)cc1Cl (stereo unspecified),·,·,25.2%,0.0%,·,·
COC(=O)c1ccc(-c2ccc(CNCC(O)c3ccccc3)o2)cc1 (stereo unspecified),0.3%,-2.1,0.7%,15.8µM*,-4.7%,0.2%
O=C(c1ccc(NS(=O)(=O)c2cccs2)cc1)N1CCN(c2ccccc2Cl)CC1,-9.8%,-1.4,17.2%,·,-43.6%,6.31µM*
SMILES,USP2a block,IL2 activator,Pin1 inh,ClpP mod,a7 integrin act,PKM2 activator
CN(c1ccc(C(=O)Nc2ccc3c(c2)n(C)c(=O)n3C)cc1)S(C)(=O)=O,3.4%,-3.7,1.8%,25.1µM*,3.4%,·
O=C1CCCC2=C1C(c1cccs1)Nc1ccccc1N2 (stereo unspecified),-2.2%,-0.8,-1.2%,20µM*,1.7%,6.1%
Cc1ccc(F)c(C2C3C=CCC(c4ccccc4)C3C(=O)N2Cc2ccccc2)c1 (stereo unspecified),·,·,9.4%,·,·,·
COc1ccc(-n2c(CCC(=O)O)ccc2-c2ccccc2)c(OC)c1,·,·,4.7%,-11.5%,·,·
Fc1ccc(N/N=C/c2ccncc2)c(F)c1,-3.0%,-0.5,0.1%,22.4µM*,3.7%,-5.7%
O=S(=O)(c1ccc(NC2CCCc3ccccc32)nc1)N1CCOCC1 (stereo unspecified),3.1%,-3.7,-3.2%,31.6µM*,-5.9%,-5.9%
COc1ccc(CCNC(=O)c2cnc3sc(N4CCCC4)nn3c2=O)cc1OC,·,·,9.1%,11.2µM*,·,·
O=C(CN1C(=O)c2cccc3cccc1c23)NCC1CCCO1 (stereo unspecified),2.7%,0.0,-0.8%,25.1µM*,35.5%,-0.4%
Oc1ccc(COc2ccccc2Cl)c2cccnc12,·,·,-1.8%,·,·,·
COc1ccc(Oc2nc(-c3ccccc3)ncc2S(=O)(=O)c2ccccc2)cc1,1.8%,0.9,-3.2%,-23.7%,-21.4%,10.3%
COC(=O)C1=C(C(=O)OC)[C@@H]2N(C)c3ccccc3[C@@]23C[C@@H](C(=O)OC)N(S(=O)(=O)c2ccc(C#N)cc2)C3=N1,·,·,·,·,·,-7.6%[11.5 µM]
COc1ccc2c(C)c(C(=O)O)oc2c1,-1.7%,-2.4,-5.5%,25.1µM*,35.0%,0.2%
COc1cc(OC)c(C2C3=C(CCCC3=O)Nc3nc4ccccc4n32)cc1OC (stereo unspecified),0.6%,-0.1,-6.2%,25.1µM*,-13.7%,-5.1%
Nc1nc2c(nc(N3CCOCC3)n2COCCO)c(=O)[nH]1,·,·,·,1.4%,·,·
COc1ccc2c(c1)CCc1c(C(=O)Nc3c(C)nn(Cc4ccc(Cl)cc4)c3C)noc1-2,·,·,0.3%,-10.0%,·,·
CN1CC[n+]2cnc3ccccc3c21,-0.1%,2.0,-13.3%,28.2µM*,5.1%,-19.9%
COC(=O)C[C@H]1c2ccccc2[C@H]2C(=C[C@@H](C)[C@H]3C(=O)N(O)C(=O)[C@H]32)N1C(=O)OC,·,·,·,·,·,-9.0%[11.5 µM]
CC1(C)OC(=O)C2(Cc3ccc(Cl)cc3N3CCCC32)C(=O)O1 (stereo unspecified),·,·,6.8%,0.6%,·,·
CCOC(=O)CNc1c(-c2ccc(OC)cc2)nc2ccc(Cl)cn12,3.0%,3.3,-11.5%,-8.8%,19.2%,-11.2%
CC1Cn2c(C(=O)NCc3cccc(Br)c3)cc3cccc(c32)S1 (stereo unspecified),·,·,12.8%,31.6µM*,·,·
COc1cc(-c2nc(-c3ccc4c(c3)-c3ccccc3S4(=O)=O)c(-c3ccccc3)[nH]2)cc(OC)c1OC,-4.6%,-0.5,43.9%,-8.5%,24.7%,-6.3%
O=C(NCC1CCCO1)c1cc(-c2ccccc2)nc2ccc(Br)cc12 (stereo unspecified),-0.9%,-3.2,-9.2%,-17.4%,17.3%,-1.1%
O=C(CCC(=O)Nc1nnc(C2CCCCC2)s1)NCc1ccc(F)cc1,2.9%,-1.8,-1.3%,·,13.6%,·
COc1ccccc1C(=O)Nc1nc(-c2ccc3c(c2)OCCO3)cs1,3.3%,0.3,4.2%,25.1µM*,?,0.4%
COC1OC(COC(=O)c2ccccc2)C(OC(=O)c2ccccc2)C1OC(=O)c1ccccc1 (stereo unspecified),-11.1%,-1.8,4.8%,-0.4%,-18.2%,·
